Drawing on PubChem BioAssay (EPA / NIEHS), this text covers outcome and AC50 for 7 compounds.

Assay [1] in a line: BSK_CASM3C_SRB: Viability Assessment in the BioMAP Diversity Plus: CASM3C Assay (AID 2283050).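 Note: cells exposed to compound for 24 h.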 The settings on record: primary human coronary artery smooth muscle cells.
Read-out in assay [2]: Thrombomodulin, THBD (gene 7056)
Kind of assay: BSK_CASM3C_Thrombomodulin: BioMAP Diversity Plus: CASM3C Assay for Thrombomodulin Biomarker Activity (AID 2283051).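 Note: thrombomodulin protein level measured by ELISA 24 h after dosing.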 To be noted: primary human coronary artery smooth muscle cells; actives raise or lower the signal.

Read-out in assay [3]: Tissue Factor, F3 (gene 2152)
Description: BSK_CASM3C_TissueFactor: BioMAP Diversity Plus: CASM3C Assay for Tissue Factor Biomarker Activity (AID 2283052).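 Note: cell surface tissue factor protein level read by ELISA.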 The settings on record: primary human coronary artery smooth muscle cells; actives raise or lower the signal.

Read-out in assay [4]: Interferon-gamma inducible Protein 10 (IP10), CXCL10 (gene 3627)
Description: BSK_hDFCGF_IP10: BioMAP Diversity Plus: hDFCGF Assay for Interferon-gamma inducible Protein 10 (IP10) Biomarker Activity (AID 2283053). The settings on record: primary human foreskin fibroblasts; actives raise or lower the signal. Summed up: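 Primary human foreskin fibroblasts exposed to chemicals for 24 h. IP-10 measured by ELISA; changes fitted bidirectionally against DMSO baseline.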

Read-out in assay [5]: Urokinase-type plasminogen activator receptor (uPAR), PLAUR (gene 5329)
Description: BSK_CASM3C_uPAR: BioMAP Diversity Plus: CASM3C Assay for Urokinase-type plasminogen activator receptor (uPAR) Biomarker Activity (AID 2283054).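 Note: cell-surface uPAR protein level quantified by ELISA.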 The settings on record: primary human coronary artery smooth muscle cells; actives raise or lower the signal.

Read-out in assay [6]: Vascular cell adhesion molecule 1 (VCAM1), VCAM1 (gene 7412)
Kind of assay: BSK_CASM3C_VCAM1: BioMAP Diversity Plus: CASM3C Assay for Vascular cell adhesion molecule 1 (VCAM1) Biomarker Activity (AID 2283055).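 Note: VCAM-1 protein level quantified by ELISA on the cells.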 To be noted: primary human coronary artery smooth muscle cells; actives raise or lower the signal.

Read-out in assay [7]: Collagen III, COL3A1 (gene 1281)
Kind of assay: BSK_hDFCGF_CollagenIII: BioMAP Diversity Plus: hDFCGF Assay for Collagen III Biomarker Activity (AID 2283056). To be noted: primary human foreskin fibroblasts; actives raise or lower the signal. Summed up:
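ELISA readout of Collagen III in human dermal (foreskin) fibroblasts, taken 24 h post-treatment. Gain or loss relative to DMSO vehicle fitted in both directions.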

Read-out in assay [8]: Epidermal growth factor receptor (EGFR), EGFR (gene 1956)
Description: BSK_hDFCGF_EGFR: BioMAP Diversity Plus: hDFCGF Assay for Epidermal growth factor receptor (EGFR) Biomarker Activity (AID 2283057). To be noted: primary human foreskin fibroblasts; actives raise or lower the signal. Summed up:
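Primary human foreskin fibroblasts (hDFCGF system), sampled 24 h after dosing; EGFR quantified by ELISA. Bidirectional fit relative to DMSO baseline; SRB total-protein staining in parallel cultures for cytotoxicity.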

The nature of assay [9]: BSK_hDFCGF_Proliferation: Cell Proliferation Assessment in the BioMAP Diversity Plus: hDFCGF Assay (AID 2283059).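 Note: curves fitted for both rise and fall of signal versus DMSO baseline.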 The settings on record: primary human foreskin fibroblasts. Summed up: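 Sub-confluent human foreskin fibroblast cultures receive test chemical […]. Relative cell number is quantified by sulforhodamine B staining (0.1%, after 10% TCA fixation) at 560 nm, with bidirectional fitting referenced to DMSO.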

Read-out in assay [10]: Macrophage colony-stimulating factor (MCSF), CSF1 (gene 1435)
Kind of assay: BSK_hDFCGF_MCSF: BioMAP Diversity Plus: hDFCGF Assay for Macrophage colony-stimulating factor (MCSF) Biomarker Activity (AID 2283060). The settings on record: primary human foreskin fibroblasts; actives raise or lower the signal. Summed up:
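M-CSF levels read by ELISA at 24 h post-dosing in human skin fibroblasts. Parallel cultures stained with SRB assessed cytotoxicity at the same time point; response fitted in both directions against the DMSO baseline.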

Assay [11] is described as follows: BSK_hDFCGF_SRB: Viability Assessment in the BioMAP Diversity Plus: hDFCGF Assay (AID 2283061).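 Note: cells exposed to compound for 24 h before the read.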 The settings on record: primary human foreskin fibroblasts. Summed up: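 Viability was read as total protein: after 10% TCA fixation, wells were stained with 0.1% sulforhodamine B and read at 560 nm. Primary human foreskin fibroblasts were dosed for 24 h, with bidirectional fitting versus DMSO.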

Read-out in assay [12]: TIMP metallopeptidase inhibitor 1 (TIMP1), TIMP1 (gene 7076)
Description: BSK_hDFCGF_TIMP1: BioMAP Diversity Plus: hDFCGF Assay for TIMP metallopeptidase inhibitor 1 (TIMP1) Biomarker Activity (AID 2283062). To be noted: primary human foreskin fibroblasts; actives raise or lower the signal. Summed up:
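TIMP-1 measured by ELISA 24 h after chemical dosing of primary human skin fibroblasts, with gain or loss fitted relative to DMSO. Parallel SRB staining (560 nm) monitored overt cytotoxicity.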

Read-out in assay [13]: Monokine induced gamma interferon (MIG), CXCL9 (gene 4283)
Description: BSK_hDFCGF_MIG: BioMAP Diversity Plus: hDFCGF Assay for Monokine induced gamma interferon (MIG) Biomarker Activity (AID 2283063). To be noted: primary human foreskin fibroblasts; actives raise or lower the signal. Summed up:
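Human primary foreskin fibroblasts in the hDFCGF system, exposed to test chemical for 24 h; MIG measured by ELISA. Bidirectional curve fitting against DMSO negative control as activity baseline.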

Read-out in assay [14]: Matrix Metallopeptidase 1 (MMP1), MMP1 (gene 4312)
Description: BSK_hDFCGF_MMP1: BioMAP Diversity Plus: hDFCGF Assay for Matrix Metallopeptidase 1 (MMP1) Biomarker Activity (AID 2283064). To be noted: primary human foreskin fibroblasts; actives raise or lower the signal. Summed up:
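hDFCGF primary fibroblasts (human foreskin); chemical added; 24 h; MMP1 by ELISA; bidirectional fit vs DMSO.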

Read-out in assay [15]: Vascular cell adhesion molecule 1 (VCAM1), VCAM1 (gene 7412)
Kind of assay: BSK_hDFCGF_VCAM1: BioMAP Diversity Plus: hDFCGF Assay for Vascular cell adhesion molecule 1 (VCAM1) Biomarker Activity (AID 2283065). The settings on record: primary human foreskin fibroblasts; actives raise or lower the signal. Summed up:
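ELISA readout of VCAM-1 on human dermal fibroblast primary cultures, 24 h after chemical exposure. Gain or loss of signal fitted in both directions against DMSO baseline.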

Read-out in assay [16]: Plasminogen activator inhibitor-1 (PAI1), SERPINE1 (gene 5054)
Kind of assay: BSK_hDFCGF_PAI1: BioMAP Diversity Plus: hDFCGF Assay for Plasminogen activator inhibitor-1 (PAI1) Biomarker Activity (AID 2283066). The settings on record: primary human foreskin fibroblasts; actives raise or lower the signal. Summed up: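 Human foreskin fibroblast primary cells, 24 h chemical exposure; PAI-1 measured by ELISA. Bidirectional fitting relative to DMSO; parallel cultures stained with SRB for total protein to flag overt cytotoxicity.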

Read-out in assay [17]: Interferon-gamma inducible Protein 10 (IP10), CXCL10 (gene 3627)
Kind of assay: BSK_KF3CT_IP10: BioMAP Diversity Plus: KF3CT Assay for Interferon-gamma inducible Protein 10 (IP10) Biomarker Activity (AID 2283068). The settings on record: primary human keratinocytes with fibroblasts; actives raise or lower the signal. Summed up: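 ELISA read-out of IP-10 after 24 h chemical dosing of human skin primary co-culture (keratinocytes, foreskin fibroblasts). Gain or loss of signal relative to DMSO, bidirectional curve fit.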

Assay [18] in a line: BSK_KF3CT_SRB: Viability Assessment in the BioMAP Diversity Plus: KF3CT Assay (AID 2283069).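 Note: total protein by sulforhodamine B staining as a cytotoxicity measure; read 24 h after compound addition.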 To be noted: primary human keratinocytes with fibroblasts. Summed up:
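Keratinocytes co-cultured with foreskin fibroblasts (human primary); chemical added, 24 h; fix 10% TCA, stain 0.1% SRB, A560. Bidirectional fit vs DMSO.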

Read-out in assay [19]: Interleukin-8 (IL8), CXCL8 (gene 3576)
Kind of assay: BSK_hDFCGF_IL8: BioMAP Diversity Plus: hDFCGF Assay for Interleukin-8 (IL8) Biomarker Activity (AID 2283058). To be noted: primary human foreskin fibroblasts; actives raise or lower the signal. Summed up:
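IL-8 levels read by ELISA at 24 hours after dosing human skin fibroblast cultures. Parallel SRB staining assessed overt cytotoxicity, and gain or loss of signal was fitted against DMSO control.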

Read-out in assay [20]: Intercellular Adhesion Molecule 1 (ICAM1), ICAM1 (gene 3383)
Kind of assay: BSK_KF3CT_ICAM1: BioMAP Diversity Plus: KF3CT Assay for Intercellular Adhesion Molecule 1 (ICAM1) Biomarker Activity (AID 2283067). To be noted: primary human keratinocytes with fibroblasts; actives raise or lower the signal. Summed up:
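Cell-surface ICAM-1 was measured by ELISA 24 h after dosing primary human skin keratinocytes co-cultured with fibroblasts. Parallel SRB staining tracked overt cytotoxicity. Gain or loss of signal was fitted relative to DMSO.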

Calls of active or inactive are those of the source. Rule for the calls: active = hit-call score of the fitted dose curve at least 0.9, where 1 is the maximum; inactive = score below 0.9.

`CCC1(C)C(=O)N(Cl)C(=O)N1Cl` (stereo unspecified): the result in assay [1], in assay [2], in [3], in assay [4], in assay [5] and in assay [6] was inactive. The result in [7], in assay [8], in assay [9], in [10], in assay [11] and in assay [12] was inactive. Moreover, the outcome in [13], in [14], in assay [15], in [16], in assay [17] and in assay [18] was inactive.
With `O=C(Oc1ccccc1)c1ccccc1C(=O)Oc1ccccc1`, the outcome in assay [1], in [2], in assay [3], in assay [4], in assay [5] and in assay [6] was inactive. Moreover, the outcome in assay [8], in [19], in assay [10], in assay [11], in assay [12] and in [14] was inactive. In addition, the result in assay [15], in assay [20], in assay [17] and in [18] was inactive. In addition, the AC50 in assay [7] is 11.5 µM (active); in [9], 24 µM (active); in assay [16], 20 µM (active).
Turning to `CCOC(=O)C1=NN(c2ccc(Cl)cc2Cl)C(C)(C(=O)OCC)C1` (stereo unspecified), the result in assay [1], in assay [2], in assay [3], in assay [4], in [5] and in [6] was inactive. The outcome in assay [8], in assay [19], in assay [9], in [10], in assay [11] and in [12] was inactive. The outcome in assay [13], in assay [14], in assay [15], in assay [16], in [20] and in [17] was inactive. Also, the outcome in [18] was inactive. In [7], the AC50 is 20 µM (active).
On to `C=CC(=O)NCOCCCC`, for which the result in assay [1], in assay [2], in [3], in assay [4], in [5] and in assay [6] was inactive. In addition, the outcome in assay [7], in assay [8], in [19], in assay [9], in assay [10] and in [11] was inactive. Besides, the outcome in assay [12], in assay [14], in assay [15], in assay [16], in assay [17] and in assay [18] was inactive.
Take `CCCCCCOC(=O)CCCCC(=O)OCCCCCC`: the outcome in assay [1], in [2], in assay [3], in [4], in assay [5] and in [6] was inactive. The outcome in [7], in [8], in [9], in [10], in assay [11] and in assay [12] was inactive. Also, the outcome in assay [14], in assay [15], in assay [16], in [17] and in [18] was inactive.
As to `O=C1CCCCCCCCCCC1`, the result in assay [1], in assay [2], in assay [3], in assay [4], in assay [5] and in [6] was inactive. Also, the outcome in assay [7], in assay [8], in assay [9], in assay [10], in [11] and in assay [12] was inactive. The outcome in assay [14], in assay [15], in assay [16], in assay [17] and in assay [18] was inactive.
`Nc1ccc(C(=O)O)cc1`: the result in assay [1], in assay [2], in assay [3], in [4], in [5] and in [6] was inactive. In addition, the result in assay [7], in [8], in [9], in assay [10], in assay [11] and in [12] was inactive. For the same compound, the outcome in assay [14], in assay [15], in [16], in [17] and in assay [18] was inactive.

As usually defined, the AC50 is the concentration at which the activity in the assay is half-maximal.
